Screening results as filed in PubChem BioAssay.
Compounds with a hit are over-represented: about 12% of the library has one in this group of screens.
JMJD2A Tudor inh: qHTS Assay for Inhibitors of JMJD2A-Tudor Domain; Potency, µM (top dose mostly 114 µM), for the others: at the highest dose activity change, negative = inhibition, most hits filed as inhibitors; actives 4.4% (n = 390,000); AlphaScreen JMJD2A-Tudor / H3K4me3 peptide binding; Lysine-specific demethylase 4A (Homo sapiens), O75164; further: on the % scale 0 is the no-effect control and ±100 the full control effect; nearly all actives have a fitted effect of over 50% in size
Sfp inh: qHTS Assay for Inhibitors of Bacillus subtilis Sfp phosphopantetheinyl transferase (PPTase) | Biochemical Sfp PPTase activity, qHTS | Potency, µM, without a hit: largest response in the series, negative = inhibition, most hits filed as inhibitors | actives 3.5% (n = 310,000) | AID 1490, 2009;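 further: the enzyme is Sfp with the accession as filed and its product quenches rhodamine fluorescence; 0% = enzyme reaction without inhibitor and -100% = no enzyme wells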
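Step 1, compound plus 15 nM Sfp-PPTase, 15 min, room temperature. Step 2, add rhodamine-CoA (5 uM) and BHQ-2-YbbR (12.5 uM). Step 3, read 525/598 nm fluorescence at 0 and 30 min.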
HP1b binding inh: HTS for Inhibitors of HP1-beta Chromodomain Interactions with Methylated Histone Tails; Chromobox protein homolog 1 (Homo sapiens), P83916; AlphaScreen HP1-beta / biotin-H3K9me3 peptide binding; Potency, µM (doses to about 114 µM), without a hit: at the top dose activity change, negative = inhibition, most hits filed as inhibitors; actives 0.56% (n = 390,000); further: nearly all actives have a fitted effect of over 70% in size
Target sequence (P83916 whole entry, looked up): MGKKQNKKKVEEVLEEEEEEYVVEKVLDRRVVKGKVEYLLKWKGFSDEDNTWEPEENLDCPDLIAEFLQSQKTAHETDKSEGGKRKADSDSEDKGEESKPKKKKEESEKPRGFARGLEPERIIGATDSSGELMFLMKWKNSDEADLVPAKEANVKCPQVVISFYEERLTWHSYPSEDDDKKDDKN
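Compound inhibition of the preformed complex between 50 nM HP1-beta and 50 nM biotinylated H3K9me3 peptide was read by AlphaScreen. Buffer was PBS pH 7.4 with 0.01% Tween-20. Incubations ran 30 min at room temperature, with 10 ug/mL donor/acceptor beads.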
BAZ2B block: qHTS Assay for Inhibitors of BAZ2B; Bromodomain adjacent to zinc finger domain protein 2B (Homo sapiens), Q9UIF8; AlphaScreen BAZ2B-H3K14Ac peptide displacement; Potency, µM (series often up to 114 µM), for inactives: at the highest dose activity change, negative = inhibition, usual class: inhibitors; actives 4.4% (n = 360,000); AID 504333, 2011; further: on the % scale 0 is the no-effect control and ±100 the full control effect; nearly all actives have a fitted effect of over 60% in size
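Compounds, titrated to a top concentration of 110 uM, were incubated 30 min at room temperature with preformed BAZ2B/acetyl-K14 H3 peptide complex (50 nM each). Proximity signal was measured by AlphaScreen after 20 min with beads.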
G9a inh: qHTS Assay for Inhibitors of Histone Lysine Methyltransferase G9a; Histone-lysine N-methyltransferase EHMT2 (Homo sapiens), Q96KQ7; G9a H3K9 monomethylation, AlphaScreen, 2 h; Potency, µM (titrated, usually from 102 µM), without a hit: top-dose activity, negative = inhibition, most hits filed as inhibitors; actives 8.8% (n = 350,000); further: on the % scale 0 is the no-effect control and ±100 the full control effect; nearly all actives have a fitted effect of over 75% in size
Target sequence (Q96KQ7 913-1193 limits assumed): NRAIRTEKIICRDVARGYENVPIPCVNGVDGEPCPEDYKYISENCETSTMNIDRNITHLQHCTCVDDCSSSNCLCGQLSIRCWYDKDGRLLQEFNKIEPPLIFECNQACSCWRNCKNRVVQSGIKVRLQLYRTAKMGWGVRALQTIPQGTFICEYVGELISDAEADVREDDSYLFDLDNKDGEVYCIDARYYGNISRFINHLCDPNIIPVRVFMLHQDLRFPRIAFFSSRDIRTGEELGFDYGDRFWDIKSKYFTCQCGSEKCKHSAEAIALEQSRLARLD
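Signal arises when biotinylated H3K9 peptide, once monomethylated, bridges streptavidin donor and antibody-captured acceptor beads. Enzyme at 20 nM was preincubated 15 min with test compounds; peptide 500 nM and SAM 20 uM then reacted for 2 h.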
L3MBTL1 block: qHTS Assay for the Inhibitors of L3MBTL1. Lethal(3)malignant brain tumor-like protein 1 (Homo sapiens), Q9Y468. AlphaScreen L3MBTL1–H3K9me1 peptide binding. Potency, µM (titrated, usually from 57.1 µM), for inactives: top-dose activity, negative = inhibition, hits mostly inhibitors. actives 0.66% (n = 230,000). AID 485360, 2010; further: on the % scale 0 is the no-effect control and ±100 the full control effect; nearly all actives have a fitted effect of over 60% in size
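L3MBTL1 50 nM + b-AHA-H3(1-15)K9me1 75 nM, 30 min RT; compound added, 30 min RT; streptavidin donor/Ni-chelate acceptor beads 10 ug/mL each final, 30 min RT dark; AlphaScreen read.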
An asterisk follows results filed as active; [ ] = another dose, or the depositor's remark. The call rests on the fitted dose curve; in most records, active means well fitted curve in the direction sought with a large enough effect; inconclusive means small, poorly fitted or top-dose-only effect, or another doubt; inactive means no such curve, though single readings can be large; an effect the other way counts as inactive or inconclusive. Potency means the concentration at half of the fitted maximal effect.

O=C(CN1C(=O)NC2(CCCCCC2)C1=O)Nc1ccc(Br)cc1Br was read as JMJD2A Tudor inh -14%, HP1b binding inh 19%, BAZ2B block -4%, G9a inh 25%[12.7 µM] and L3MBTL1 block -1%.
Screening Cc1cc(NC2CCCCC2)nc(-c2ccccc2O)n1 returned JMJD2A Tudor inh 7.9µM*, Sfp inh -24%, HP1b binding inh inconclusive, BAZ2B block 56µM*, G9a inh 18µM* and L3MBTL1 block 16%.
`CN(C)c1ncc2nc(-c3ccc(Cl)cc3)c(=O)n(C[C@H]3CCCO3)c2n1` gave Sfp inh 10% and G9a inh 3%[0.501 µM].
For C/C(CCC(C)C)=N\NC(=S)Nc1cc(S(=O)(=O)N2CCOCC2)ccc1N1CCOCC1 the results were JMJD2A Tudor inh -36%, Sfp inh 12%, HP1b binding inh -22%, BAZ2B block -32%, G9a inh 25µM* and L3MBTL1 block -1%.
For C=C(C)Cn1c(SCC(=O)c2ccc(Br)cc2)nc2sc3c(c2c1=O)CCCC3 the results were JMJD2A Tudor inh 4%, HP1b binding inh 47%, BAZ2B block 0% and G9a inh 12%[59 µM].
Cc1ccc(C)c(NC(=O)Cn2c(=O)n(Cc3ccc4c(c3)OCO4)c(=O)c3oc4ccccc4c32)c1 was read as JMJD2A Tudor inh -14%, HP1b binding inh 16%, BAZ2B block -7% and G9a inh -8%[59 µM].
`CC1CCc2sc3ncnc(N4CCN(C)CC4)c3c2C1` (stereo unspecified) gave JMJD2A Tudor inh -1%, Sfp inh 11%, HP1b binding inh 11%, BAZ2B block 22% and L3MBTL1 block 9%.
Screening CNC(=O)COc1ccc(Cl)c2cccnc12 returned JMJD2A Tudor inh -16%, Sfp inh inconclusive, HP1b binding inh 4%, BAZ2B block -9% and L3MBTL1 block 10%.
CCN(CC)c1ccc(NC(=O)CCCOc2cccc(C)c2)cc1 was read as JMJD2A Tudor inh 10µM*, Sfp inh 5%, HP1b binding inh inconclusive, BAZ2B block 1% and G9a inh 9%.
Screening O=C(NCc1n[nH]c(=S)n1Cc1ccccc1)c1ccc(Cl)cc1Cl returned JMJD2A Tudor inh -30%, Sfp inh 4%, HP1b binding inh 33%, BAZ2B block -14%, G9a inh inconclusive and L3MBTL1 block 5%.
For CCC(C)n1c(=N)c(S(=O)(=O)c2ccccc2)cc2c(=O)n3ccccc3nc21 (stereo unspecified) the results were JMJD2A Tudor inh -9%, HP1b binding inh 25%, BAZ2B block -1% and G9a inh -2%[59 µM].
COc1cccc(N2CCN(c3ccc(N4C(=O)CCC4=O)cc3[N+](=O)[O-])CC2)c1 was read as JMJD2A Tudor inh inconclusive, Sfp inh -2%, HP1b binding inh -20%, BAZ2B block inconclusive and G9a inh 50µM*.
`O=c1c2ccccc2sn1-c1cc(S(=O)(=O)N2CCOCC2)ccc1N1CCCCC1` gave JMJD2A Tudor inh 13µM* and HP1b binding inh inconclusive.
O=C(NCc1ccccc1)c1ccc(-c2ccc(F)cc2)o1 was read as JMJD2A Tudor inh -32%, Sfp inh inconclusive, HP1b binding inh 3%, BAZ2B block inconclusive and G9a inh 3%[2.33 µM].
